From PubChem BioAssay AID1159580 (chemical genetic matrix, 2015)
The campaign covered roughly 5,500 compounds. About 2,000 (36%) were called active. Another 18% or so got no clear call; they are omitted. Cut-off read from the data, not from the text of the source: active = normalized growth mostly below about 0.91 (no sharp cut-off); inconclusive = no clear call, values can overlap the other calls; inactive = mostly above about 0.92. This is one part of the list.

Assay: chemical genetic growth profiling, strain panel (AID 1159580);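 note: tested at 20 µM; growth read once vehicle control cultures reached saturation at 30 °C; 1 = growth at the plate median or of vehicle wells; lower values mean less growth of the strain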
Conditions: growth OD

Question: Which results are given for CC[C@@]1(O)C[C@H](O[C@H]2C[C@H](N(C)C)[C@H](O)[C@H](C)O2)c2c(cc3c(c2O)C(=O)c2c(O)ccc(O)c2C3=O)[C@H]1C(=O)OC?
Answer: normalized growth (S. cerevisiae deletion strains, locus YJR066W, strain TOR1, active compounds read low): 0.957 (inactive); normalized growth (S. cerevisiae deletion strains, locus YJR075W, strain HOC1, active compounds read low): 0.0948 (active); normalized growth (S. cerevisiae deletion strains, locus YKL009W, strain mrt4, active compounds read low): 0.961 (inactive); normalized growth (S. cerevisiae deletion strains, locus YKL068W, active compounds read low): 0.982 (inactive); normalized growth (S. cerevisiae deletion strains, locus YKL085W, strain MDH1 (second series), active compounds read low): 1 (inactive); normalized growth (S. cerevisiae deletion strains, locus YKL085W, strain MDH1, active compounds read low): 1 (inactive); normalized growth (S. cerevisiae deletion strains, locus YKL160W, strain elf1, active compounds read low): 0.924 (inactive); normalized growth (S. cerevisiae deletion strains, locus YKR001C, strain vps1, active compounds read low): 0.0857 (active); normalized growth (S. cerevisiae deletion strains, locus YKR026C, strain gcn3, active compounds read low): 0.994 (inactive); normalized growth (S. cerevisiae deletion strains, locus YKR091W, strain srl3, active compounds read low): 0.958 (inactive); normalized growth (S. cerevisiae deletion strains, locus YLL001W, strain dnm1, active compounds read low): 0.884 (active); normalized growth (S. cerevisiae deletion strains, locus YLL026W, active compounds read low): 0.975 (inactive); normalized growth (S. cerevisiae deletion strains, locus YLL041C, strain sdh2, active compounds read low): 0.935 (inactive); normalized growth (S. cerevisiae deletion strains, locus YLR027C, strain aat2, active compounds read low): 0.975 (inactive); normalized growth (S. cerevisiae deletion strains, locus YLR039C, strain RIC1, active compounds read low): 0.113 (active); normalized growth (S. cerevisiae deletion strains, locus YLR058C, strain SHM2, active compounds read low): 0.0794 (active); normalized growth (S. cerevisiae deletion strains, locus YLR102C, strain apc9, active compounds read low): 0.467 (active); normalized growth (S. cerevisiae deletion strains, locus YLR113W, strain HOG1, active compounds read low): 0.95 (inactive); normalized growth (S. cerevisiae deletion strains, locus YLR221C, strain rsa3, active compounds read low): 0.877 (active); normalized growth (S. cerevisiae deletion strains, locus YLR258W, strain gsy2, active compounds read low): 0.905 (active); normalized growth (S. cerevisiae deletion strains, locus YLR262C, strain YPT6 (second series), active compounds read low): 0.701 (active); normalized growth (S. cerevisiae deletion strains, locus YLR262C, strain YPT6, active compounds read low): 0.13 (active); normalized growth (S. cerevisiae deletion strains, locus YLR268W, strain sec22, active compounds read low): 0.112 (active); normalized growth (S. cerevisiae deletion strains, locus YLR320W, strain mms22, active compounds read low): 0.844 (active); normalized growth (S. cerevisiae deletion strains, locus YLR330W, strain CHS5, active compounds read low): 0.0655 (active); normalized growth (S. cerevisiae deletion strains, locus YLR342W, strain FKS1 (second series), active compounds read low): 0.0959 (active); normalized growth (S. cerevisiae deletion strains, locus YLR342W, strain FKS1, active compounds read low): 0.865 (active); normalized growth (S. cerevisiae deletion strains, locus YLR357W, strain rsc2, active compounds read low): 0.907 (inactive); normalized growth (S. cerevisiae deletion strains, locus YLR370C, strain arc18, active compounds read low): 0.88 (active); normalized growth (S. cerevisiae deletion strains, locus YLR371W, strain rom2, active compounds read low): 0.15 (active); normalized growth (S. cerevisiae deletion strains, locus YLR384C, strain iki3, active compounds read low): 0.957 (inactive); normalized growth (S. cerevisiae deletion strains, locus YLR418C, strain cdc73, active compounds read low): 0.138 (active); normalized growth (S. cerevisiae deletion strains, locus YML016C, strain PPZ1, active compounds read low): 0.0829 (active); normalized growth (S. cerevisiae deletion strains, locus YML032C, strain rad52, active compounds read low): 0.121 (active); normalized growth (S. cerevisiae deletion strains, locus YML120C, strain ndi1, active compounds read low): 1.02 (inactive); normalized growth (S. cerevisiae deletion strains, locus YML124C, strain tub3, active compounds read low): 0.195 (active); normalized growth (S. cerevisiae deletion strains, locus YMR058W, strain fet3, active compounds read low): 0.416 (active); normalized growth (S. cerevisiae deletion strains, locus YMR078C, strain ctf18, active compounds read low): 0.147 (active); normalized growth (S. cerevisiae deletion strains, locus YMR125W, strain sto1, active compounds read low): 1.02 (inactive); normalized growth (S. cerevisiae deletion strains, locus YMR129W, active compounds read low): 0.997 (inactive); normalized growth (S. cerevisiae deletion strains, locus YMR205C, strain PFK2, active compounds read low): 0.871 (active); normalized growth (S. cerevisiae deletion strains, locus YMR223W, strain ubp8, active compounds read low): 0.157 (active); normalized growth (S. cerevisiae deletion strains, locus YMR231W, strain pep5, active compounds read low): 1 (inactive); normalized growth (S. cerevisiae deletion strains, locus YMR263W, strain SAP30, active compounds read low): 0.377 (active); normalized growth (S. cerevisiae deletion strains, locus YMR307W, strain GAS1, active compounds read low): 0.149 (active); normalized growth (S. cerevisiae deletion strains, locus YNL067W, strain RPL9B, active compounds read low): 0.0765 (active); normalized growth (S. cerevisiae deletion strains, locus YNL071W, strain lat1, active compounds read low): 0.951 (inactive); normalized growth (S. cerevisiae deletion strains, locus YNL153C, strain GIM3, active compounds read low): 0.0856 (active); normalized growth (S. cerevisiae deletion strains, locus YNL183C, strain NPR1, active compounds read low): 0.941 (inactive); normalized growth (S. cerevisiae deletion strains, locus YNL209W, strain ssb2, active compounds read low): 0.82 (active); normalized growth (S. cerevisiae deletion strains, locus YNL233W, strain BNI4, active compounds read low): 0.0884 (active); normalized growth (S. cerevisiae deletion strains, locus YNL248C, strain rpa49, active compounds read low): 0.974 (inactive); normalized growth (S. cerevisiae deletion strains, locus YNL250W, strain rad50, active compounds read low): 0.738 (active); normalized growth (S. cerevisiae deletion strains, locus YNL271C, strain bni1, active compounds read low): 0.96 (inactive); normalized growth (S. cerevisiae deletion strains, locus YNL298W, strain CLA4, active compounds read low): 0.98 (inactive); normalized growth (S. cerevisiae deletion strains, locus YNL307C, strain MCK1, active compounds read low): 0.0826 (active); normalized growth (S. cerevisiae deletion strains, locus YNL322C, strain KRE1 (second series), active compounds read low): 0.972 (inactive); normalized growth (S. cerevisiae deletion strains, locus YNR049C, strain mso1, active compounds read low): 0.926 (inactive); normalized growth (S. cerevisiae deletion strains, locus YNR052C, strain pop2, active compounds read low): 0.0986 (active); normalized growth (S. cerevisiae deletion strains, locus YOL012C, strain htz1): 0.253 (inactive); normalized growth (S. cerevisiae deletion strains, locus YOL147C, strain pex11, active compounds read low): 0.13 (active); normalized growth (S. cerevisiae deletion strains, locus YOR001W, strain rrp6, active compounds read low): 1.01 (inactive); normalized growth (S. cerevisiae deletion strains, locus YOR061W, strain CKA2, active compounds read low): 0.0764 (active); normalized growth (S. cerevisiae deletion strains, locus YOR069W, strain VPS5, active compounds read low): 0.0745 (active); normalized growth (S. cerevisiae deletion strains, locus YOR070C, strain gyp1, active compounds read low): 0.989 (inactive); normalized growth (S. cerevisiae deletion strains, locus YOR080W, strain dia2, active compounds read low): 0.916 (inactive); normalized growth (S. cerevisiae deletion strains, locus YOR083W, strain WHI5, active compounds read low): 0.918 (inactive); normalized growth (S. cerevisiae deletion strains, locus YOR106W, strain vam3, active compounds read low): 0.703 (active); normalized growth (S. cerevisiae deletion strains, locus YOR136W, strain idh2, active compounds read low): 0.203 (active); normalized growth (S. cerevisiae deletion strains, locus YOR144C, strain elg1, active compounds read low): 0.298 (active); normalized growth (S. cerevisiae deletion strains, locus YOR184W, strain ser1, active compounds read low): 0.0852 (active); normalized growth (S. cerevisiae deletion strains, locus YOR231W, strain MKK1, active compounds read low): 0.975 (inactive); normalized growth (S. cerevisiae deletion strains, locus YOR265W, strain rbl2, active compounds read low): 0.899 (active); normalized growth (S. cerevisiae deletion strains, locus YOR270C, strain vph1, active compounds read low): 0.656 (active); normalized growth (S. cerevisiae deletion strains, locus YOR290C, strain snf2, active compounds read low): 0.711 (active); normalized growth (S. cerevisiae deletion strains, locus YOR316C, strain cot1, active compounds read low): 0.21 (active); normalized growth (S. cerevisiae deletion strains, locus YPL051W, strain arl3, active compounds read low): 0.756 (active); normalized growth (S. cerevisiae deletion strains, locus YPL078C, strain atp4, active compounds read low): 0.867 (active); normalized growth (S. cerevisiae deletion strains, locus YPL106C, strain sse1, active compounds read low): 0.909 (inactive); normalized growth (S. cerevisiae deletion strains, locus YPL240C, strain hsp82, active compounds read low): 0.933 (inactive); normalized growth (S. cerevisiae deletion strains, locus YPL241C, strain CIN2, active compounds read low): 0.0834 (active); normalized growth (S. cerevisiae deletion strains, locus YPL256C, strain CLN2, active compounds read low): 0.983 (inactive); normalized growth (S. cerevisiae deletion strains, locus YPR119W, strain clb2, active compounds read low): 0.2 (active); normalized growth (S. cerevisiae deletion strains, locus YPR141C, strain kar3, active compounds read low): 0.967 (inactive); normalized growth (S. cerevisiae deletion strains, locus YPR163C, strain tif3, active compounds read low): 0.115 (active); normalized growth (S. cerevisiae deletion strains, locus YPR167C, strain met16, active compounds read low): 0.125 (active); normalized growth (S. cerevisiae deletion strains, strain wtn01, active compounds read low): 0.0957 (active); normalized growth (S. cerevisiae strains, strain wild type, active compounds read low): 0.0706 (active)
